In PubChem BioAssay (NCI) one finds growth data, which are given here for four compounds.

What all share (test): NCI-60 one-dose screen, 48 h (100 = growth as untreated, 0 = no growth, -100 = all killed)
Details in all cases: 10 µM unless noted

The subject of experiment [1] is NCI-H322M lung.
Experiment [2] relates to HOP-62 NSCLC.
The test system of experiment [3] is NCI-H460 lung.
For experiment [4], the system named is HOP-92 NSCLC.
The subject of experiment [5] is NCI-H522 lung.
Experiment [6] concerns A549/ATCC NSCLC.
Experiment [7] has as its system 786-0 renal.
Experiment [8] relates to COLO 205 colon.
Experiment [9] concerns DU-145 prostate.
Experiment [10] concerns K-562 leukemia.
Experiment [11] concerns MALME-3M melanoma.
Experiment [12] concerns MDA-MB-231 breast.
The test system of experiment [13] is RXF 393 renal.
For experiment [14], the system named is SF-268 CNS.
Experiment [15] deals with SF-295 CNS.
Experiment [16] has as its system SF-539 CNS.
For experiment [17], the system named is UACC-257 melanoma.
Experiment [18] deals with M14 melanoma.

Where “and” joins values, the source holds several entries; their conditions need not be identical. Equal values may be shown once. Compounds without any hit were thinned out: in the full panel of roughly 83,000, 20% have a hit.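 48-hour exposure, single concentration, 96-well plates; percent growth endpoint where 0 means no net growth. Active: below 10.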 Calls of active or inactive are those of the source.

On to `Cc1cc(O)c(C(C)C)cc1S(=O)(=O)O` (tested in a mixture with another compound), for which the growth in experiment [1] was 90.7% (inactive) and 24.7% (inactive) and 93.4% (inactive); in experiment [2], 77.5% (inactive) and 33.1% (inactive) and 106% (inactive); in experiment [3], 99.1% (inactive) and 1.34% (active) and 108% (inactive); in experiment [4], 89.5% (inactive) and 6.59% (active) and 77.8% (inactive); in experiment [5] it was 88.5% (inactive) and -20.5% (active); in experiment [6], 90.1% (inactive) and 8.67% (active) and 102% (inactive). In addition, the growth in experiment [7] is 87.2% (inactive) and 13% (inactive) and 116% (inactive); in experiment [8], 124% (inactive) and -63.7% (active) and 103% (inactive); in experiment [9], 120% (inactive) and 5.68% (active) and 115% (inactive); in experiment [10], 111% (inactive) and 3.5% (active) and 104% (inactive); in experiment [11] it was 99.7% (inactive) and 47.1% (inactive) and 93.1% (inactive); in experiment [12], 107% (inactive) and 10.3% (inactive) and 90.1% (inactive). Also, the growth was 97.3% (inactive) and 8.53% (active) and 118% (inactive) in experiment [13]; 101% (inactive) and 22% (inactive) and 109% (inactive) in experiment [14]; 101% (inactive) and 77.7% (inactive) in [15]; 93.1% (inactive) and 4.98% (active) and 94.7% (inactive) in [16]; 92.6% (inactive) and 40.4% (inactive) and 94.9% (inactive) in experiment [17]; 91.5% (inactive) and -39.1% (active) and 106% (inactive) in [18].
With `CN(C)c1ccc(C(=C2C=CC(=[N+](C)C)C=C2)c2ccccc2Cl)cc1`, the growth is -7.26% (active) and 10.3% (inactive) in [1]; -43.7% (active) and -94.3% (active) in [2]; -60.8% (active) and -49.7% (active) in experiment [3]; -78.2% (active) and -72% (active) in experiment [4]; -57.4% (active) and -56.5% (active) in experiment [5]; -55.9% (active) and -34.5% (active) in experiment [6]. For the same compound, the growth is -88.2% (active) and -100% (active) in experiment [7]; -89.1% (active) and -90% (active) in experiment [8]; -97% (active) in experiment [9]; 7.59% (active) in experiment [10]; -56.3% (active) and -46.1% (active) in experiment [11]; -36.9% (active) and -66.9% (active) in [12]. Besides, the growth in [13] was -84.3% (active); in [14], -84.1% (active); in experiment [15], -30.4% (active) and -25.8% (active); in [16], -58.9% (active) and -92.1% (active); in experiment [17] it was -77.7% (active); in [18], -62.8% (active) and -95.3% (active).
For the compound `O=C1c2c(O)cc(O)cc2OC(c2ccc(O)c(O)c2)C1O` (centres undefined), the growth in experiment [1] was 126% (inactive); in [2], 110% (inactive); in [3] it was 107% (inactive); in [4] it was 108% (inactive); in experiment [6], 105% (inactive); in experiment [8] it was 119% (inactive). The growth in experiment [9] is 132% (inactive); in experiment [10], 104% (inactive); in experiment [11], 118% (inactive); in experiment [12], 106% (inactive); in [13], 124% (inactive); in [14] it was 111% (inactive). The growth is 119% (inactive) in experiment [15], 107% (inactive) in experiment [16] and 107% (inactive) in experiment [17].
For the compound `CC(O)Cn1cnc2c1c(=O)n(C)c(=O)n2C` (centres undefined), the growth is 96.6% (inactive) in experiment [1]; 102% (inactive) in experiment [2]; 118% (inactive) in experiment [3]; 99.6% (inactive) in experiment [6]; 102% (inactive) in [7]; 110% (inactive) in experiment [11]. In addition, the growth in experiment [12] was 95.5% (inactive); in [13] it was 99.3% (inactive); in experiment [14] it was 103% (inactive); in experiment [15] it was 109% (inactive); in [16] it was 93.7% (inactive); in [17], 106% (inactive). For the same compound, the growth in experiment [18] is 104% (inactive).
